Sm TGR inh = blocks Schistosoma mansoni thioredoxin glutathione reductase; AID 485364; Q962Y6; purified TGR, DTNB reduction, TNB absorbance 405 nm; 360,000 compounds, 3% hits; Potency, µM (top dose mostly 114 µM), actives largely listed as inhibitors; also: nearly all actives have a fitted effect of over 60% in size
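First, TGR (20 nM dispensed) and NADPH were mixed with compound. Second, a 15 min room-temperature incubation followed. Third, further NADPH and then DTNB were added to start the reaction. Finally, TNB absorbance was monitored kinetically.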
AmpC inh no detg = AmpC beta-lactamase inhibition without detergent; AmpC nitrocefin hydrolysis, absorbance 480 nm, 0.0001% Triton; Potency, µM (doses to about 57.1 µM), actives largely listed as inhibitors; 330,000 compounds, 0.52% hits; AID 485341; also: nearly all actives have a fitted effect of over 20% in size
Target sequence (P00811 whole entry, looked up): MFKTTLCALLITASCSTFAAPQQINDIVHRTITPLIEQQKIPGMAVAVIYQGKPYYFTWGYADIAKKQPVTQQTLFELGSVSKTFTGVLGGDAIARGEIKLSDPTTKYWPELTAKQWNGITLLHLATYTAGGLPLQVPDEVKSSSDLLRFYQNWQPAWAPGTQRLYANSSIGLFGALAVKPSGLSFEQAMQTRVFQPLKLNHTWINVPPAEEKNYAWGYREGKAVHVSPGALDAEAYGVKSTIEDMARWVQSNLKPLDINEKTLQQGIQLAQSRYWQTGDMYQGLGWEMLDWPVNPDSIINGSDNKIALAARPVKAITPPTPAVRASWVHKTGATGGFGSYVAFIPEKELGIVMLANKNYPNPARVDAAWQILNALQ
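AmpC (5.3 nM in the dispensed reagent) in 20 mM phosphate pH 7.0 with 0.01% (detergent screen) or 0.0001% Triton X-100 was preincubated with compounds for 15 min at room temperature. Nitrocefin was then added from an 800 uM solution, and hydrolysis was followed at 480 nm.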
AmpC detergent = inhibitors of E. coli AmpC beta-lactamase with detergent; P00811; AmpC hydrolysis of nitrocefin, absorbance 480 nm, 0.01% Triton; Potency, µM (titrated, usually from 114 µM), hits mostly inhibitors; 370,000 compounds, 0.041% hits; AID 485294; also: nearly all actives have a fitted effect of over 25% in size
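20 mM phosphate pH 7.0 + 0.01% (detergent screen) or 0.0001% Triton X-100; 5.3 nM AmpC reagent; cpd preinc 15 min RT; nitrocefin (800 uM stock) to start; A480 q20 s × 4 min; Activity was normalised to no-enzyme and no-compound control wells.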
Of the large screens only hits and unclear results are named; the others gave an inactive call. This is a sample that favours compounds with a hit; in the whole collection about 3.3% have one here. Calls follow the shape of the dose curve; as a rule, active = well fitted curve in the direction sought with a large enough effect; inconclusive = small, poorly fitted or top-dose-only effect, or another doubt; inactive = no such curve, though single readings can be large; an effect the other way counts as inactive or inconclusive.

O=C1NC[C@H](c2ccccc2)N(CC2CCCCC2)C1=O	none
CCOc1cc2[nH]c(=O)n(CCC(=O)N3CCN(c4cccc(Cl)c4)CC3)c(=O)c2cc1OCC	none (no result: AmpC inh no detg)
CCOC(=O)c1cc2c(=O)n3ccccc3nc2n(Cc2ccco2)c1=NC(=O)c1ccc(Br)cc1	Sm TGR inh inconclusive (no result: AmpC inh no detg)
CN(Cc1ccco1)C(=O)c1ccc2c(c1)N(Cc1ccccc1F)C(=O)c1ccccc1S2	Sm TGR inh inconclusive (no result: AmpC inh no detg)
CCCc1cc(N2CCN(c3cc(Cl)ccc3C)CC2)n2cnnc2n1	none (no result: AmpC inh no detg)
COc1ccc(-c2csc(NC(=S)NC(=O)/C=C/c3ccco3)n2)cc1OC	none
CCOc1ccccc1CNC(=O)C1CCN(C(=O)N2CC(CC)Oc3ccc(C)cc32)CC1 (stereo not drawn)	none (no result: AmpC inh no detg)
O=C(CCCCCNC(=S)Nc1ccccc1)C[N+](=O)[O-]	Sm TGR inh 25µM
CCN1/C(=C/C=C/C=C/C=C/c2sc3ccccc3[n+]2CC)Sc2ccccc21	Sm TGR inh 40µM
Cc1ccccc1Nc1c(-c2cccc(Cl)c2)nc2ncccn12	none (no result: AmpC inh no detg)
CC(=O)c1cc2c(cc1NC(=O)CCn1cccc1)OCO2	Sm TGR inh 35µM
O=C(O)COc1ccccc1C(Nc1ccccn1)c1cc(Cl)c2cccnc2c1O (stereo not drawn)	Sm TGR inh 0.4µM
COc1cccc(CNC(=O)CSc2ncc(S(=O)(=O)c3ccc(Br)cc3)c(=O)[nH]2)c1	none (no result: AmpC inh no detg)
CCCOc1ccc(N2C(=O)C3ON(c4ccccc4)C(CCC)C3C2=O)cc1 (stereo not drawn)	Sm TGR inh 22µM
CCCCC(CCC(=O)O)(C(=O)OCC)c1csc(Nc2ccccc2)n1 (stereo not drawn)	none
Cc1cccc(N2C(=O)CSC23C(=O)N(C)c2ccccc23)c1 (stereo not drawn)	none (no result: AmpC inh no detg)
COc1ccc(OC)c(CNS(=O)(=O)c2c(C(=O)N3CCCCCC3)c(C)n(C)c2C)c1	none (no result: AmpC inh no detg)
CCC(=O)NC(C)C(c1cccs1)N1CCN(Cc2ccccc2)CC1 (stereo not drawn)	AmpC inh no detg 45µM, AmpC detergent inconclusive
CCc1ccc(NCc2cc3cc4c(cc3n(CC(=O)Nc3ccccc3Cl)c2=O)OCO4)cc1	none (no result: AmpC inh no detg)
CCSc1nnc(NC(=O)C2CCN(S(=O)(=O)c3cc(C(F)(F)F)ccc3Cl)CC2)s1	Sm TGR inh 89µM, AmpC detergent inconclusive
CC1Cc2cc(S(=O)(=O)CCC(=O)Nc3ccccc3F)ccc2N1C(=O)C1CC1 (stereo not drawn)	none (no result: AmpC inh no detg)
Cc1nn(C)cc1CN(C)C(=O)c1cc2nc(-c3ccco3)cc(C(F)(F)F)n2n1	Sm TGR inh 35.5µM
Cc1ccc(C)c(NC(=O)CSc2c3c(nc4ccc(Cl)cc24)CCCC3)c1	none (no result: AmpC inh no detg)
CCOC(=O)c1c(C)n(-c2ccccc2)c2ccc(OC(=O)c3cccc(OC)c3OC)cc12	none (no result: AmpC inh no detg)
CCN1C/C(=C/c2ccc(OC)c(O)c2)C(=O)/C(=C/c2ccc(OC)c(O)c2)C1	none
CC(=O)c1ccc(NC(=O)CCc2c(C)nn(-c3ccc4nncn4n3)c2C)cc1	none (no result: AmpC inh no detg)
NC(=O)C1CCN(C(=S)c2ccc(-c3ccc(Br)cc3)o2)CC1	none
CCOC(=O)C1CCN(CC(O)COCc2ccc(Cl)cc2)CC1 (stereo not drawn)	none
O=C(C1=NNCC1c1ccccc1)C1OC1c1ccccc1 (stereo not drawn)	Sm TGR inh 22µM
COc1ccc(S(=O)(=O)n2ccc(C(C)Oc3ccc(-c4ccccc4)c(F)c3)n2)cc1 (stereo not drawn)	AmpC inh no detg 0.4µM
COC(=O)c1cccc(NC(=O)Nc2ccc(Cl)cc2)c1	none
CCC(C(=O)Nc1ccc(C(=O)OC)cc1)n1c(=O)c(-c2ccccc2NC(C)=O)nc2ccccc21 (stereo not drawn)	none (no result: AmpC inh no detg)
COc1cccc(/C=N/NC(=O)c2ccc(=O)n(C)c2)c1OC	none
C#CCOCCOCCOCCNc1nc(N2CCN(C(=O)[C@H](CCC(=O)O)n3cc(C(N)CC(C)C)nn3)CC2)nc(N2CCN(C(=O)[C@H](CCC(=O)O)n3cc(C(N)[C@H](C)CC)nn3)CC2)n1 (stereo partly drawn)	Sm TGR inh 32µM
CCOc1ccc2nc(Cl)c(/C=C/C(=O)c3ccco3)cc2c1	Sm TGR inh inconclusive
CCOC(=O)c1c(C)[nH]c(CCC(=O)Nc2ccccc2C(=O)OC)c1C	none (no result: AmpC inh no detg)
Cc1cccc(CNC(=O)c2ccc(N3Cc4ccccc4Oc4ncccc43)s2)c1	none (no result: AmpC inh no detg)
NC(=O)c1ccc(-c2ccc(Br)cc2)o1	Sm TGR inh 40µM, AmpC detergent inconclusive
CC(=O)N1CCn2c3c(c(=O)c4cc(C)ccc42)CCC31 (stereo not drawn)	Sm TGR inh 20µM
CC1(C)CC(=O)C(=CN2CCN(C(=O)c3ccco3)CC2)C(=O)C1	Sm TGR inh inconclusive, AmpC detergent inconclusive
